Columns and labels:
Experiment in all cases: log2 ratio of Biotin-Ahx-Ub-VS probe labelling (fragment/DMSO); higher = less target engagement (more negative = stronger competition), active = hit call of the paper (q ≤ 0.05, log2 ratio ≤ -1)
Conditions in all cases: compound concentration: 200 uM; treatment time: 3 h
USP19 = biological target: T1, USP19 (UniProt O94966)
T1 sequence (whole entry): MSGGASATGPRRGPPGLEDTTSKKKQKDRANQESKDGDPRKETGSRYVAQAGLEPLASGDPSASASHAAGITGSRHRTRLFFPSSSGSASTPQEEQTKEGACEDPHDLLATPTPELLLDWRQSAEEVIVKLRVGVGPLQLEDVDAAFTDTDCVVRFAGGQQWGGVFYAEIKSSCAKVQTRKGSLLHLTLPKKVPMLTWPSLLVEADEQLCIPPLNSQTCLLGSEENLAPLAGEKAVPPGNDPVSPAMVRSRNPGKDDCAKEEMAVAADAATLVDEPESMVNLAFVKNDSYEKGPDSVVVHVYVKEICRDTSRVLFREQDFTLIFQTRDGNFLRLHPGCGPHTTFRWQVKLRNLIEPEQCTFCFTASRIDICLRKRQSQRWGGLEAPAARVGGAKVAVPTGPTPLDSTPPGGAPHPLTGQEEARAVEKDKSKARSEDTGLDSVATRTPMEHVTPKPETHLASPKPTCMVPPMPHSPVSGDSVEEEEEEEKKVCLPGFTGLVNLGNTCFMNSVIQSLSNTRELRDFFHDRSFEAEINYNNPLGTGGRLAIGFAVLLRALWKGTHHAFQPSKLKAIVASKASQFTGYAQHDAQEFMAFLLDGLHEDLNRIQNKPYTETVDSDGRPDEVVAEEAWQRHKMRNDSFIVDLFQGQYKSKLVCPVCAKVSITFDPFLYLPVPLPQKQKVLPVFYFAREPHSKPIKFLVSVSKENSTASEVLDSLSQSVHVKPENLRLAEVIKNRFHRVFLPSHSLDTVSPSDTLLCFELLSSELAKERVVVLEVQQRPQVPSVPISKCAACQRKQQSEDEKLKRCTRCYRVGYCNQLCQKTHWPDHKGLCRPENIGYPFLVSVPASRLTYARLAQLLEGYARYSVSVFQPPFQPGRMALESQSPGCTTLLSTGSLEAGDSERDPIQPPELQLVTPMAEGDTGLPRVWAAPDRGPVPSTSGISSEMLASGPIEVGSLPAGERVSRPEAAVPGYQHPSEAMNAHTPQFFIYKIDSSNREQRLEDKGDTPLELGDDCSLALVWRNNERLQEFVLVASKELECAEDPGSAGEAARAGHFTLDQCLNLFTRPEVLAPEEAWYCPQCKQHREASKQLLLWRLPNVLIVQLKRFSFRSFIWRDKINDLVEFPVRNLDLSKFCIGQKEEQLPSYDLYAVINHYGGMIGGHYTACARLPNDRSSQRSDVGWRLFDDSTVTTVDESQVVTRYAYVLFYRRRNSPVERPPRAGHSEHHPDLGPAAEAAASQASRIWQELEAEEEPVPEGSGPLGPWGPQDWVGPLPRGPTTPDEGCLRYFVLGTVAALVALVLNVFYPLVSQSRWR
Summary of the method: (§1)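 The table lists average log2 ratios of fragment over vehicle, from an unpaired t-test on global-median-normalised Spectronaut label-free quantities. Proteins with ≥2 unique peptides were used. Samples were HEK293T lysate (495 µg) treated in triplicate with fragment at 200 µM or vehicle for 3 h, then with Biotin-Ahx-Ub-VS (0.5 µM final) for 1 h, with labelled DUBs NeutrAvidin-enriched and run by diaPASEF LC-MS/MS.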

USP22 = biological target: T2, USP22 (UniProt Q9UPT9)
T2 sequence (whole entry): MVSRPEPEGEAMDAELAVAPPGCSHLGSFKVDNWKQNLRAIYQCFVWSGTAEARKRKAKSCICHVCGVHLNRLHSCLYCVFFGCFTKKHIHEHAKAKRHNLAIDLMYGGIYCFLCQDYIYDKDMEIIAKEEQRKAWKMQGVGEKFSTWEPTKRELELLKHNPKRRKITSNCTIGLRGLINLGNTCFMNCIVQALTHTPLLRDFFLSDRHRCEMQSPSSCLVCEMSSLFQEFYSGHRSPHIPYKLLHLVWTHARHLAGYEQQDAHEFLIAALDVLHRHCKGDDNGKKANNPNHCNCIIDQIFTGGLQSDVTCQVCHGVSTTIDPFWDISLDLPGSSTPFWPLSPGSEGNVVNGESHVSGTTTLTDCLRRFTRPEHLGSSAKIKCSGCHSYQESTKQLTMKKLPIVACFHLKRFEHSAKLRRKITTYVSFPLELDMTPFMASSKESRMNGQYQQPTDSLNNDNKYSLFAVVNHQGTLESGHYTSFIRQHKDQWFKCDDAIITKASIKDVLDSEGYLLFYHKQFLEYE
Summary of the method: as §1

USP24 = USP24 (UniProt Q9UPU5)
Chain of USP24 (Q9UPU5 whole entry): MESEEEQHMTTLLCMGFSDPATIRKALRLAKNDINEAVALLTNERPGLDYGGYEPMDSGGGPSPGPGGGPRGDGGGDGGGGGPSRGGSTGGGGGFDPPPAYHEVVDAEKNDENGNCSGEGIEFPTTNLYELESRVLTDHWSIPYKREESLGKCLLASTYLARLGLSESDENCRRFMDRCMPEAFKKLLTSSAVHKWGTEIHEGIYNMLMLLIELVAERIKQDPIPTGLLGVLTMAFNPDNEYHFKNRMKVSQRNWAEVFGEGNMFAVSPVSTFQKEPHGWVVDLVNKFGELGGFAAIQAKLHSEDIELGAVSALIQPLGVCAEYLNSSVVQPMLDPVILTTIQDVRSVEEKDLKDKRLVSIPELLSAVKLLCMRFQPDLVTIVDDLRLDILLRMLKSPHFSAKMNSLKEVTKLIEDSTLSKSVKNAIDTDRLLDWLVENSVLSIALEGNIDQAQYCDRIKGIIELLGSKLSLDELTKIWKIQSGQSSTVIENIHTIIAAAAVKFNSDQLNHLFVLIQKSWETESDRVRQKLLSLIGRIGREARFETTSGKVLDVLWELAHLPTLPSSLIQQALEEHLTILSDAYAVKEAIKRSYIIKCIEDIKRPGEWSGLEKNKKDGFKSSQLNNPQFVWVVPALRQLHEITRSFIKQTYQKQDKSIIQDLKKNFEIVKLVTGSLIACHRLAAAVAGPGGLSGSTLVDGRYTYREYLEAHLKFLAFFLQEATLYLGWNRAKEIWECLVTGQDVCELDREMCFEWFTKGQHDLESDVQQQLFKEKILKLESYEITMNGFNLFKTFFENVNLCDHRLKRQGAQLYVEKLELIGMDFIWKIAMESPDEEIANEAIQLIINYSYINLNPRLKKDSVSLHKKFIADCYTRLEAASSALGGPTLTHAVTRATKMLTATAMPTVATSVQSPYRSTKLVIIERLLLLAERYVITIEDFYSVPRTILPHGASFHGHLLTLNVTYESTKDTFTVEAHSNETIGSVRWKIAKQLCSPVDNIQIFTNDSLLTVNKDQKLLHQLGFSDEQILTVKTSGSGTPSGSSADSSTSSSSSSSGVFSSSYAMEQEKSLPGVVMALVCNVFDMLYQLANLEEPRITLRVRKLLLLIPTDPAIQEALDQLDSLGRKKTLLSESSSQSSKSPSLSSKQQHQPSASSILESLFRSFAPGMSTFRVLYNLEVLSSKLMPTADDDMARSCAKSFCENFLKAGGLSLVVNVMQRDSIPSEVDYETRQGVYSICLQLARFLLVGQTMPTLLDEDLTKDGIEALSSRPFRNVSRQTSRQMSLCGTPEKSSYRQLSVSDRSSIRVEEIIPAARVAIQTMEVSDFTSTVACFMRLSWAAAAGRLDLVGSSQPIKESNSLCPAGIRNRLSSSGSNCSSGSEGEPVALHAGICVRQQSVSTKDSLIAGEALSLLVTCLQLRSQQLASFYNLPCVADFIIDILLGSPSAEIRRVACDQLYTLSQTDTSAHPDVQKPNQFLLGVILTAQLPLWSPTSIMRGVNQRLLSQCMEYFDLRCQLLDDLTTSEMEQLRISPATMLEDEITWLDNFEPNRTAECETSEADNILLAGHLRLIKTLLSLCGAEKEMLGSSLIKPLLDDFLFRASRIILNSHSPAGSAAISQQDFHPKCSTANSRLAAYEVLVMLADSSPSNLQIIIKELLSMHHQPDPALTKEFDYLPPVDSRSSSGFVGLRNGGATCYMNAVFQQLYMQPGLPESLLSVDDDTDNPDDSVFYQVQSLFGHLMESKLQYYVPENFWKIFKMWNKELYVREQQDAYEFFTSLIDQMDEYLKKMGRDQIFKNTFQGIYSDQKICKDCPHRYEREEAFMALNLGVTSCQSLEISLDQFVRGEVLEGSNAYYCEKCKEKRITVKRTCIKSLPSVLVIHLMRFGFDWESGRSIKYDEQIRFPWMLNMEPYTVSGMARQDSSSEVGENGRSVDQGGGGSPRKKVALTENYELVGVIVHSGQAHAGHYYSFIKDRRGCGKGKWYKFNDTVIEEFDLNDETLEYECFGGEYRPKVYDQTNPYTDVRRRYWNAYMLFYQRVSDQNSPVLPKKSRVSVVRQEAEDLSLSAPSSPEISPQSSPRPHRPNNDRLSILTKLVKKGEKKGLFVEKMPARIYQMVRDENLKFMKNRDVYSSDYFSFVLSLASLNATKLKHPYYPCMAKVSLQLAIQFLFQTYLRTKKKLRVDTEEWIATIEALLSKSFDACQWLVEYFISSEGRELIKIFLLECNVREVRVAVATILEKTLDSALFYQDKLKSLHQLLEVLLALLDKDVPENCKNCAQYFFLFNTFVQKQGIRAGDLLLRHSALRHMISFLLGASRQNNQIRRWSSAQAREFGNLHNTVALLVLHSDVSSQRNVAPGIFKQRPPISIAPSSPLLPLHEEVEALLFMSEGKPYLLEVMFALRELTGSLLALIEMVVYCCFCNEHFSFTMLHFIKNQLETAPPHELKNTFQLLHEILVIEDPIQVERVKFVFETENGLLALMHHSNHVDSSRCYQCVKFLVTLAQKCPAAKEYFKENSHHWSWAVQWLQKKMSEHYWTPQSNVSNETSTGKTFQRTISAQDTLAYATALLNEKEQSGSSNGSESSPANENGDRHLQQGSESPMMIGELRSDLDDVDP
Summary of the method: as §1

USP25 = biological target: T3, USP25 (UniProt Q9UHP3)
T3 sequence (whole entry): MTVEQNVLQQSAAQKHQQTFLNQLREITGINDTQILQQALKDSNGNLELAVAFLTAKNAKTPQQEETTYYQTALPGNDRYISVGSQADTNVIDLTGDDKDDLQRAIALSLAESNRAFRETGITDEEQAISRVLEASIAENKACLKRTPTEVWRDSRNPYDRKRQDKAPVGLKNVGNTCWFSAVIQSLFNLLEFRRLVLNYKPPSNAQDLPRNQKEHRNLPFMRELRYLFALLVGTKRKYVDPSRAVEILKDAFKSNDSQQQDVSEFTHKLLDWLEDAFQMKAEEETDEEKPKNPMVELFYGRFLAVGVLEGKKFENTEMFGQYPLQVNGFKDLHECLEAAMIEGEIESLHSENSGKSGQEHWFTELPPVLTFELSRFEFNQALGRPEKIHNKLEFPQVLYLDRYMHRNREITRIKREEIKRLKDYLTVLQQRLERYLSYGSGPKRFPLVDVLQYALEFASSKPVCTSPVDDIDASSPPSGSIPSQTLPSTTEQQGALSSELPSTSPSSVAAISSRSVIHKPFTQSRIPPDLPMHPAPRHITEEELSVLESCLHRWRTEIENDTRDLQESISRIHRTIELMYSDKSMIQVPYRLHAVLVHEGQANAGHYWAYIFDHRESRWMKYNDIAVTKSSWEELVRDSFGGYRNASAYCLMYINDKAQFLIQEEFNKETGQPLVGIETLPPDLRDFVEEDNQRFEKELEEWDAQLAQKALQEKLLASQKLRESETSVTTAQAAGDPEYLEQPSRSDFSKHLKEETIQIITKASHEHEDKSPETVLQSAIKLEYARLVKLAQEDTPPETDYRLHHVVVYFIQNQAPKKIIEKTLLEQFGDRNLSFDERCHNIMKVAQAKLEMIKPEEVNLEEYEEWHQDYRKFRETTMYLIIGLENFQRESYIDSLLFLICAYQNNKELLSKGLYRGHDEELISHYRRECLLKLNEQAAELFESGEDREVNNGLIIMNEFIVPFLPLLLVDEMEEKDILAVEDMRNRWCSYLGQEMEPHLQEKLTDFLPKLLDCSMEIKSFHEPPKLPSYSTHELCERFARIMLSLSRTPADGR
Summary of the method: as §1

USP28 = biological target: T4, USP28 (UniProt Q96RU2)
T4 sequence (whole entry): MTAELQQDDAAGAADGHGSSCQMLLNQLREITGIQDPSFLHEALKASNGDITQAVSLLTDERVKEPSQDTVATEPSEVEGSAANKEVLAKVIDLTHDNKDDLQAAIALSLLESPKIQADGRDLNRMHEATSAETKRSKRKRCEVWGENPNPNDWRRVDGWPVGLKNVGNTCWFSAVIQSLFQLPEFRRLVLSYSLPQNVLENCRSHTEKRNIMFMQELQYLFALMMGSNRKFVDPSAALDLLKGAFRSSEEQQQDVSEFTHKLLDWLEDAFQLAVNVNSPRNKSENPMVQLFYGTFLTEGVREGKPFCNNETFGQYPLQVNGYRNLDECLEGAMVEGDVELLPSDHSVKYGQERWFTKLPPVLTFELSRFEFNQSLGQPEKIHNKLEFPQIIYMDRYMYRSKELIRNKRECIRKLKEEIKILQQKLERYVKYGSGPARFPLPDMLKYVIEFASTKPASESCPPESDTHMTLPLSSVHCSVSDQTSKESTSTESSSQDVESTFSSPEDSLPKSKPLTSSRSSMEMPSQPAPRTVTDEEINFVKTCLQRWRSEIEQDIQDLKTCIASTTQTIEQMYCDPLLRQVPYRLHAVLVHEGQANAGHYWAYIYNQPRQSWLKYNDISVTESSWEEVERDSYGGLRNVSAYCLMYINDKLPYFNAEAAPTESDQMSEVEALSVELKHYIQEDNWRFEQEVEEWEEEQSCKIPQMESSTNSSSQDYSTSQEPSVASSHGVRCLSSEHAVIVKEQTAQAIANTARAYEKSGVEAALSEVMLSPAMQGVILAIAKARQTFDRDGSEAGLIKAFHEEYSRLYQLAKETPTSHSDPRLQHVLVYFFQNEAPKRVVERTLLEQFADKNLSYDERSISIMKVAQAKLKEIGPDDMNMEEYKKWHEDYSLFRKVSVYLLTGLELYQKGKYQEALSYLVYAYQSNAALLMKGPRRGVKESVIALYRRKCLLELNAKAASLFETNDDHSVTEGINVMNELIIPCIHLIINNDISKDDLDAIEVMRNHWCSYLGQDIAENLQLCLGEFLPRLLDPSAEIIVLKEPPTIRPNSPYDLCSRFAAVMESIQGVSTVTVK
Summary of the method: as §1

Measured: log2 ratio of Biotin-Ahx-Ub-VS probe labelling

CC(NC(=O)CCl)c1cc2n(n1)CCCC2.Cl (stereo not given)
inactive: USP19 -0.153 | USP22 0.0191 | USP24 -0.262 | USP25 -0.378 | USP28 -0.582

Source: the supplement of paper PMC11732987, “Enantioselective OTUD7B fragment discovery through chemoproteomics screening and high-throughput optimisation” (Communications Chemistry, 2025)
